# EPAC2 ant val: human EPAC2 antagonism, validation; EPAC2 Rap1B BODIPY-GDP exchange, fluorescence; Q8WZA2; 1.7% of 16,000 active; Potency, µM (series often up to 112 µM), actives largely listed as inhibitors; further: nearly all actives have a fitted effect of over 40% in size
#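 Normalized against a 6.5 mM cAMP agonist control, compounds were tested on 100 nM EPAC2 exchanging Rap1B-bound BODIPY-GDP (250 nM) for 50 uM GDP. Fluorescence drop (ex 480, em 540 nm) was tracked at room temperature over 30 min at 5-min intervals.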
# EPAC1 ag val: validation of human EPAC1 agonists; Potency, µM, actives largely listed as activators; AID 1645883; EPAC1 Rap1b BODIPY-GDP exchange, fluorescence; 1% of 16,000 active; further: nearly all actives have a fitted effect of over 70% in size
# Target sequence (O95398 whole entry, looked up): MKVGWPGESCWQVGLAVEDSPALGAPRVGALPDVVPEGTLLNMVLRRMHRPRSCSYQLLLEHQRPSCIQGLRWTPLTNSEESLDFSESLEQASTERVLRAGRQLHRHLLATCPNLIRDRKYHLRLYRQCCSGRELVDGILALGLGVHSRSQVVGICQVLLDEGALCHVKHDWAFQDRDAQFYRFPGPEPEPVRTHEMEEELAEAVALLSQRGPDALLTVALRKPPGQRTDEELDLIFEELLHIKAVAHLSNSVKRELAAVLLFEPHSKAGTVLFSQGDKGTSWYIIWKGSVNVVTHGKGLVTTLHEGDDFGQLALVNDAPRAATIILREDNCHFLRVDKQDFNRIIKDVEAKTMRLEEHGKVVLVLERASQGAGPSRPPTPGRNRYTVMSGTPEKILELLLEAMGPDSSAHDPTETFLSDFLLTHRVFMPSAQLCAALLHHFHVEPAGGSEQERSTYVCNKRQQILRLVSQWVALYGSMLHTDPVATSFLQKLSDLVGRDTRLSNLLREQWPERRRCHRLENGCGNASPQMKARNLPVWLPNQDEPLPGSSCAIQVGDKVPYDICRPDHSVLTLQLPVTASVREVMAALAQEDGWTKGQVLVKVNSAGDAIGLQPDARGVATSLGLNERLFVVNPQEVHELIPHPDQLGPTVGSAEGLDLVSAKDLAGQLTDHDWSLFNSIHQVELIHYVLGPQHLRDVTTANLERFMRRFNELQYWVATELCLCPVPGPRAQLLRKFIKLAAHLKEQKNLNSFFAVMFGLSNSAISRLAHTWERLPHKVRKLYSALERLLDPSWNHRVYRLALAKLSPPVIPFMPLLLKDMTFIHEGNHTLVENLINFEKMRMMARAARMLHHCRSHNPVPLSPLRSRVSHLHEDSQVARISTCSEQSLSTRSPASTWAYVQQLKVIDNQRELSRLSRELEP
# A number is an active result; n = inactive; u = inconclusive; ! = not active in a repeat. Compounds with a hit are over-represented: about 3.1% of the library has one in this group of screens. The call rests on the fitted dose curve; in most records, active means well fitted curve in the direction sought with a large enough effect; inconclusive means small, poorly fitted or top-dose-only effect, or another doubt; inactive means no such curve, though single readings can be large; an effect the other way counts as inactive or inconclusive.
SMILES,EPAC2 ant val,EPAC1 ag val
C/C=C1\NC(=O)[C@H]2CSSCC/C=C/[C@H](CC(=O)N[C@H](C(C)C)C(=O)N2)OC(=O)C(C(C)C)NC1=O (stereo partly specified),n,n
CC1(C)CC[C@]2(C(=O)O)CC[C@@]3(C)C(=CCC4[C@@]5(C)CCC(O)C(C)(C)C5CC[C@@]43C)C2C1 (stereo partly specified),n,n
C=C[C@](C)(O)CCC1C(=C)CC(OC(C)=O)C2C(C)(C)CCCC12C (stereo partly specified),10µM,n
COc1cc(OC)c(CN2CCOc3ccc(CN4CCC(O)CC4)cc3C2)c(OC)c1,n,n
C=CS(=O)(=O)N(Cc1ccccc1Br)[C@H](CO)Cc1ccccc1,35.5µM,n
CCN(CC)CCNC(=O)c1cnn(-c2nccc(-c3cc4ccccc4o3)n2)c1C,n,n
CN(Cc1ccco1)c1ncnc2ccc(-c3cccnc3)cc12,n,n
COc1cccc(Nc2ncc3nc(-c4cccs4)c(=O)n(CCC#N)c3n2)c1,n,u
CC(C)C[C@@H](COc1ccccc1)N1CCN(Cc2ccccc2)CCC1=O,17.8µM,n
O=c1c(-c2cc(F)cc(F)c2)nc2cnc(N3CCOCC3)nc2n1-c1ccccc1,n,112µM
O=C(c1ccco1)N1CCC2(CC1)CN(c1ccc(-c3ccccc3)cc1)C2,n,u
COc1ccc(C(=O)N2CCC3(CC2)CN(c2ccncc2)C3)cc1,n,100µM
O=c1c(-c2cccs2)nc2cnc(N3CCNCC3)nc2n1Cc1cccs1,56µM,u
Cc1ccc2nccnc2c1,n,n
CCCCOc1ccc(CC(=O)NO)cc1,n,u
COCc1ccc(CN2CCOc3c(cc(-c4cc(C)c5cccc(OC)c5n4)cc3OC)C2)o1,u,n
CCc1ccc(S(=O)(=O)NCc2nc(N3CCCC3)c3cccc(C)c3n2)cc1,u,n
O=C1CCN(Cc2ccccc2)CCN1[C@H](COc1ccccc1)Cc1ccccc1,79.4µM,n
Cc1[nH]c2ccccc2c1/C=C/c1nccc2ccccc12,u,n
COCCn1c(=O)c(-c2cc(F)cc(F)c2)nc2cnc(Nc3cccc(OC)c3)nc21,n,89.1µM
Cc1c(C(=O)N2CC3CCC2C3)sc2ncnc(NCCc3c[nH]c4ccccc34)c12 (stereo unspecified),n,n
O=C(C[n+]1cccc2cc(Cl)ccc21)c1ccc(Br)cc1,n,112µM
COc1ccc(/C=C/C(=O)c2ccc(O)cc2O)cc1,n,n
OCC(S)CS (stereo unspecified),n,n
Cc1nc2sccn2c1CN1CCOc2ccc(CN3C[C@@H](C)O[C@@H](C)C3)cc2C1,n,n
SMILES,EPAC2 ant val,EPAC1 ag val
COc1ccccc1C1CN(CCNC(=O)c2cnsn2)Cc2ccccc2O1 (stereo unspecified),n,n
CO[C@@H]1[C@@H](O[C@@H]2O[C@H](C)[C@@H](O[C@H]3C[C@@](C)(O)[C@@H](OC(=O)CC(C)C)[C@H](C)O3)[C@H](N(C)C)[C@H]2O)[C@@H](CC=O)C[C@@H](C)C(=O)/C=C/C2OC2C[C@@H](C)OC(=O)C[C@H]1OC(C)=O (stereo partly specified),n,n
C=CS(=O)(=O)O,n,n
Cc1cnc(-n2ncc(C(=O)NCCc3cccnc3)c2C)nc1-c1cccs1,u,n
COc1cccc(OC)c1OCCNC[C@@H]1COc2ccccc2O1,n,n
Cc1cc(C)n(-c2cccc(C(=O)NCC3Cc4cccc(-c5ccccn5)c4O3)c2)n1 (stereo unspecified),u,n
COc1cc(OC)c2nc(-c3cc4c(c(OC)c3)OCCN(Cc3cn(C)nc3C)C4)cc(C)c2c1,n,n
O=C1c2ccccc2C(=O)c2c(O)ccc(O)c21,n,n
Cc1cnc(SCc2ccccn2)nc1C1CCCN(Cc2ccsc2)C1 (stereo unspecified),n,n
CC(C)c1ccc(CN2CCC3(CCC(CNC(=O)c4ccn(C)n4)O3)CC2)cc1 (stereo unspecified),n,n
COc1ccc(Oc2ncc3nc(C)c(=O)n(Cc4cccs4)c3n2)cc1,u,112µM
COC(=O)C[C@](O)(CCCC(C)(C)O)C(=O)O[C@@H]1C(OC)=CC23CCCN2CCc2cc4c(cc2[C@H]13)OCO4 (stereo partly specified),n,n
CCOC(=O)Oc1c(OC)cc(C(=O)O[C@@H]2C[C@@H]3CN4CCc5c([nH]c6cc(OC)ccc56)[C@H]4C[C@@H]3[C@H](C(=O)OC)[C@H]2OC)cc1OC,n,32µM!
CCCCCCC[n+]1ccc(/C=C/c2c[nH]c3ccccc23)cc1,n,100µM
CCCCCCCCCC[n+]1ccc(/C=C/c2c[nH]c3ccccc23)c2ccccc21,n,n
COc1ccc(C(=O)c2ccc(C)cc2)c(O)c1,u,n
COC(=O)C1=C(C)NC(C)=C(C(=O)OCCSc2ccccc2)[C@@H]1C,u,n
COc1ccc(-n2c(CNC(=O)c3ccccc3C(F)(F)F)nnc2SC)cc1,n,n
CO[C@H]1[C@H](NC(=O)c2ccco2)c2ccccc2C12CCN(Cc1cc(Cl)ccc1O)CC2,n,n
CC(/C=C/c1cccc(Oc2ccc(F)cc2)c1)N(O)C(N)=O (stereo unspecified),79.4µM,n
Cc1ncc(Cc2ccccc2)c(C2CCN(S(=O)(=O)C[C@]34CC[C@H](CC3=O)C4(C)C)CC2)n1,u,n
COc1ccc(O)c(CN2CCC3(CC2)c2ccccc2[C@@H](NC(=O)c2cccc(F)c2)[C@@H]3OC)c1,n,n
CCCCCCCCCC[n+]1ccc(/C=C/c2c(C)[nH]c3ccccc23)cc1,n,25.1µM
COc1ccc(CN2CCN(C(C)=O)CC2)cc1OC1CCN(C(=O)c2ccc3[nH]c(C)c(C)c3c2)CC1,n,n
COC(=O)/C=C/C(C)=C/C=C/C(C)=C/C=C/C=C(C)/C=C/C=C(C)/C=C/C(=O)O,n,n
SMILES,EPAC2 ant val,EPAC1 ag val
O=c1c(-c2cc(F)cc(F)c2)nc2cnc(N3CCOCC3)nc2n1Cc1cccs1,n,n
Cc1cc(-c2ccc(N=Nc3c(S(=O)(=O)O)cc4cc(S(=O)(=O)O)cc(N)c4c3O)c(C)c2)ccc1N=Nc1c(S(=O)(=O)O)cc2cc(S(=O)(=O)O)cc(N)c2c1O,50µM,n
CO[C@H]1C=CO[C@@]2(C)Oc3c(C)c(O)c4c(O)c(c(/C=N/N5CCN(C6CCCC6)CC5)c(O)c4c3C2=O)NC(=O)/C(C)=C\C=C[C@H](C)[C@H](O)[C@@H](C)[C@@H](O)[C@@H](C)[C@H](OC(C)=O)[C@@H]1C,u,n
CC1(C)[C@@H](O)CC[C@]2(C)[C@H]3C(=O)C=C4[C@@H]5C[C@@](C)(C(=O)O)CC[C@]5(C)CC[C@@]4(C)[C@]3(C)CC[C@@H]12,1.6µM,n
COCCn1c(=O)c(-c2ccc(F)cc2)nc2cnc(Nc3cccc(OC)c3)nc21,n,n
O=C1OC(c2ccc(O)cc2)(c2ccc(O)cc2)c2ccccc21,35.5µM!,u
CCOC(=O)C[C@H]1c2ccc(C(F)(F)F)cc2S(=O)(=O)N1c1cccc(OC)c1,44.7µM,n
COc1cccc(Nc2ncc3nc(-c4cc(F)cc(F)c4)c(=O)n(C4CC4)c3n2)c1,n,100µM
COC(=O)[C@@]1(C)CCC[C@@]2(C)c3ccc(O)c(C(C)C)c3CCC21 (stereo partly specified),u,n
